Source: PubChem BioAssay (Broad Institute)
Sampled rows, rich in hits. Any-hit rate of the full collection: about 2.2%.
Shn3 3UTR inh – reduction of Shn3 3'UTR firefly luciferase signal, primary screen, Schnurri-3 inhibitor project, cell-based, Clone20 osteoblasts, set 2 | Clone20 osteoblast Shn3 3'UTR firefly luciferase, 24 h | inhibition, % at 12.5 µM | actives 0.52% (n = 360,000);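 active = mean inhibition of at least 75% with every replicate also reaching 75%; inconclusive = mean inhibition at least 75% but some replicate below; inactive = mean inhibition below 75%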;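 also: 0% = median of neutral control wells and 100% = pilot-screen positive control compound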
LGR2 antag – inhibitors of bursicon-induced LGR2 CRE-luciferase signal, primary screen, cell-based, HEK293, CRE-luciferase reporter, bursicon stimulation | Drosophila bursicon receptor LGR2 (rickets) | bursicon-stimulated, 4 h | inhibition, % at 9.99 µM | actives 0.35% (n = 380,000) | AID 720647, 2013;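 active = drop in luminescence signal, shown as inhibition above about 50% in the replicate tests, limit read from the data, passing the limit was not always enough; inconclusive = probably only some replicates passing the limit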;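 also: agonist challenge used bursicon conditioned medium at about half maximal strength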
LMP1 NFkB inh – EBV LMP1-driven NF-kappaB luciferase reporter inhibitors, primary screen, cell-based, luminescence, single point. LMP1-induced NF-kappaB luciferase reporter cells. inhibition, % at 12.5 µM. actives 0.69% (n = 350,000); in the data active = inhibition above about 41%; inconclusive = no clear call, values can overlap the other calls;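 also: 0% = neutral control wells and 100% = reference inhibitor control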
PAX8 inh HTS – inhibitors of PAX8-driven TPO luciferase reporter, primary screen, RMG-I cells, single concentration; actives 1.2% (n = 360,000); inhibition, % at 12.6 µM; SteadyGlo, 24 h;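 active = mean replicate inhibition at least 60% with every replicate also reaching 60%; inconclusive = only one of the two criteria is met; inactive = mean below 60% and not all replicates reaching 60%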;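 also: luciferase light reporting Pax8 driven TPO promoter activity; plate controls were median of neutral control wells for no effect and mitoxantrone controls for full effect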
MITF TRPM1 inh – inhibitors of MITF-dependent TRPM1 promoter reporter, primary screen, cell-based, SK-MEL-5, single point, luciferase; SK-MEL-5 TRPM1 promoter luciferase, 24 h; inhibition, % at 12.5 µM; actives 0.83% (n = 330,000); AID 488899, 2010;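 active = mean inhibition across replicates of 60% or more, whatever share of single replicates reaches that level; inconclusive = some that reach 60%, reason not given; inactive = mean inhibition across replicates below 60%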
EWS-Fli inh – EWS/Fli-driven NR0B1 reporter inhibitors, primary screen, A673 cells, NR0B1 luciferase, luminescence, MLPCN library; viability-normalised; inhibition, % at 12.6 µM; actives 0.67% (n = 350,000);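 active = mean inhibition of at least 50% after viability correction, with every replicate also passing that limit; inconclusive = mean reaches 50% but only one of two replicates passes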;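 also: firefly luciferase signal divided by Alamar Blue viability fluorescence both relative to DMSO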
Starred values were filed as active, the others as inactive; u = inconclusive; x = not tested or not shown.

SMILES | Shn3 3UTR inh | LGR2 antag | LMP1 NFkB inh | PAX8 inh HTS | MITF TRPM1 inh | EWS-Fli inh
CCc1ccc(C(=O)Nc2nc3ccccc3[nH]2)cc1 | 51.5 | 92.2* | 68.6* | 75.8* | u | 74.9*
O=C(C[C@@H]1CC[C@@H](NC(=O)Nc2ccc(C(F)(F)F)cc2)[C@@H](CO)O1)NCCN1CCCC1 | x | 9.1 | x | -3.4 | x | 0.1
COCC(=O)Nc1ccc2c(c1)OC[C@@H](C)N(C(=O)NC(C)C)C[C@@H](C)[C@H](OC)CN(C)C2=O | x | 5.7 | x | -3.8 | x | -8.5
COc1ccc(CN(C)C[C@@H]2OCCCC[C@H](C)Oc3ccc(NS(=O)(=O)c4ccc(Cl)cc4)cc3C(=O)N([C@@H](C)CO)C[C@H]2C)cc1 | x | 14.6 | x | 29.8 | x | 8.3
O=C(CSc1nnc(-c2cccc(S(=O)(=O)N3CCOCC3)c2)n1C1CCCCCC1)NCc1ccccc1 | 11.6 | x | 46.9* | x | 13.2 | x
CCc1c(Cc2ccccc2)ncn1CCc1ccccc1OC | x | 1.1 | x | 78.0* | x | 35.1
O=S(=O)(c1ccc2ccccc2c1)N1CCCCCC1 | 6.0 | 6.7 | -5.6 | 7.2 | -58.9 | 5.7
O=C(COC(=O)c1ccco1)Nc1cccc(S(=O)(=O)N2CCOCC2)c1 | -8.2 | -2.9 | -4.2 | 91.7* | x | 3.3
COCCNC(=O)C[C@H]1CC[C@@H]2[C@H](COc3ccc(NC(=O)C4CCOCC4)cc3C(=O)N2C)O1 | x | 11.5 | x | -7.7 | x | 0.5
C[C@@H]1CN([C@@H](C)CO)C(=O)c2cc(NC(=O)Nc3ccccc3)ccc2O[C@H]1CN(C)C(=O)Nc1cccc2ccccc12 | 10.9 | 11.1 | 58.2* | x | 11.7 | 8.7
C[C@H](CO)N1C[C@H](C)[C@H](CN(C)CC2CCCCC2)OCCCC[C@H](C)Oc2ccc(NC(=O)Nc3cccc4ccccc34)cc2C1=O | x | -4.3 | x | 2.6 | x | 92.0*
CC(=O)NC(c1ccc(C(C)C)cc1)c1ccc2cccnc2c1O (stereo unspecified) | 92.0* | 21.5 | 57.5* | 94.9* | u | 42.8
CCOC(=O)c1cnc(-n2nc(C)cc2C)nc1NNc1nc(-c2ccccc2)cc(-c2ccccc2)n1 | 92.4* | x | 75.5* | x | 61.7* | x
CCCCOc1cc(NCc2ccccc2)c2ncn(C(C)C)c2c1 | -3.0 | 68.1* | -38.4 | 18.9 | 4.4 | 11.1
C/C(=N/NS(=O)(=O)c1ccc(CC(C)C)cc1)c1ccncc1 | 87.4* | 8.7 | 16.9 | 29.9 | 19.1 | 26.6
Cc1ccc(S(=O)(=O)N(C)C[C@@H]2Oc3c(NC(=O)c4ccc(-c5nccs5)cc4)cccc3C(=O)N([C@@H](C)CO)C[C@@H]2C)cc1 | x | -9.6 | x | 94.8* | x | -6.2
O=C(COc1ccccc1[N+](=O)[O-])Nc1ccc(N2CCN(C(=O)c3cccs3)CC2)cc1 | 36.1 | 75.2* | 7.5 | 7.1 | 48.0 | -8.1
CCN1/C(=C\c2ccc3cc(C)ccc3[n+]2CC)Sc2cc(C)c(C)cc21 | 88.9* | 34.1 | 28.6 | 91.5* | 72.6* | 56.6*
CN(C)C(=O)C#Cc1ccccc1 | 3.4 | -16.2 | -9.5 | -6.2 | -3.3 | -1.6
CC(C)Oc1ccc(C(=O)Nc2nc3ccccc3[nH]2)cc1 | 46.9 | 93.7* | 69.9* | 68.3* | 79.7* | 81.4*
CCC1CCCCN1C(=O)CCCOc1ccccc1 (stereo unspecified) | -8.0 | x | -23.1 | x | -47.9 | x
C[C@@H]1CCCCO[C@@H](CN(C)C(=O)Cc2ccccc2)[C@H](C)CN([C@H](C)CO)C(=O)c2cc(NC(=O)Nc3ccc(F)cc3)ccc2O1 | x | 7.4 | x | 39.9 | x | 15.5
Cc1ccc(-n2nc3c(N4CCC(C(=O)N5CCCCCC5)CC4)nnc(C)c3c2C)cc1 | 14.5 | x | -12.9 | x | -8.6 | x
COc1ccc(/C=C2/SC(=S)N(CCC(=O)O)C2=O)cc1 | 52.0 | -55.1 | 32.5 | x | 61.2* | x
CCCCCCCSc1nnc(-c2ccccc2N)c(=O)[nH]1 | 11.3 | 1.3 | 1.1 | 8.2 | -7.0 | 55.9*
SMILES | Shn3 3UTR inh | LGR2 antag | LMP1 NFkB inh | PAX8 inh HTS | MITF TRPM1 inh | EWS-Fli inh
CCC(=O)N1CC(=O)N2[C@H](C1)[C@@H](c1ccc(C#Cc3cccc(OC)c3)cc1)[C@@H]2CO | x | 6.9 | x | -17.3 | x | -10.8
COc1ccc(S(=O)(=O)N2CCOCC2)cc1NC(=O)c1ccc(Cl)cc1 | 2.5 | -4.1 | 2.7 | -4.0 | -8.4 | -1.5
Cc1ccc(NC(=O)c2cccs2)cc1[N+](=O)[O-] | -13.2 | -37.8 | -12.5 | -32.6 | -27.5 | -44.2
Cc1cccc(S(=O)(=O)N2C[C@H](O)COC[C@H]3O[C@H](CC(=O)Nc4ccc(-c5ccccc5)cc4)CC[C@@H]32)c1 | x | 17.3 | x | 33.7 | x | 17.3
O=C(C#Cc1ccccc1)c1ccc([N+](=O)[O-])cc1 | 95.0* | x | 26.4 | 11.2 | 69.0* | x
C[C@@H](O)C#Cc1ccc2c(c1)O[C@H](CN(C)Cc1ccc(-c3ccccc3)cc1)[C@@H](C)CN([C@@H](C)CO)S2(=O)=O | x | 13.0 | x | 102.6* | x | -1.0
Clc1ccccc1CN(Cc1ccccc1)c1ncnc2nc[nH]c12 | 6.5 | x | 9.5 | x | 3.7 | x
COc1ccccc1-c1ccc2c(c1)O[C@H](CN(C)Cc1ccc3c(c1)OCO3)[C@H](C)CN([C@@H](C)CO)S2(=O)=O | x | 13.0 | x | 87.8* | x | -30.7
O=C(CN(Cc1ccccc1)C(=O)CNS(=O)(=O)c1ccccc1)NCc1ccco1 | 16.4 | 0.9 | 2.2 | -7.1 | -3.1 | 7.3
C[C@@H]1CN([C@H](C)CO)C(=O)Cc2cc(NS(=O)(=O)c3ccc(F)cc3)ccc2O[C@@H]1CN(C)Cc1ccc(C(F)(F)F)cc1 | x | -9.3 | x | -13.4 | x | 7.5
C[C@H](CO)N1C[C@H](C)[C@H](CN(C)C(=O)C2CCC2)Oc2ncc(C#Cc3ccccc3F)cc2C1=O | x | 14.3 | x | -5.9 | x | -11.5
Cc1ccc(C)c(S(=O)(=O)Nc2cc(SCC(=O)O)c(O)c3ccccc23)c1 | 55.5 | x | 1.1 | x | 67.1* | x
C=C1CCC[C@]2(C)C[C@H]3OC(=O)C(CN4CCCCC4CO)[C@H]3CC12 (stereo partly specified) | -27.3 | 22.4 | 90.6* | -7.2 | 78.8* | -12.7
COc1ccccc1NC(=O)N1C[C@H](O)COC[C@@H]2O[C@H](CC(=O)NCCc3ccccc3)CC[C@H]21 | x | -6.0 | x | 14.8 | x | -5.9
Cc1ccc(-n2c(=O)[nH]c3ncccc3c2=O)cc1 | -7.5 | -17.6 | -8.1 | -18.8 | -8.9 | 6.2
O=C(Nc1ccncc1)Nc1cccc(Cl)c1 | 19.2 | -19.1 | -6.2 | -17.8 | -19.1 | -5.7
C=CC[N+](C)(C)C/C(Cl)=C(\Cl)c1ccccc1 | 22.0 | 0.9 | 49.2* | x | 0.9 | x
Cc1nn(-c2ccccc2)c(Cl)c1C1C(C#N)=C(N)Oc2n[nH]c(C)c21 (stereo unspecified) | -42.0 | x | 52.6* | x | 7.1 | x
CC=Cc1ccc2n(c1=O)C[C@@H]1[C@@H](CO)[C@H](C(=O)N3CCCCC3)N(Cc3ccccc3OC)[C@H]21 (mixture of isomers) | x | 1.1 | x | x | x | -5.3
C[C@H]1CN([C@@H](C)CO)C(=O)Cc2cc(N(C)C)ccc2O[C@@H]1CN(C)Cc1ccc(C(=O)Nc2ccccc2N)cc1 | x | 16.2 | x | 64.8* | x | 47.2
COC(=O)c1c(N)sc(C(=O)NCCc2ccccc2)c1C | 30.6 | 98.0* | 67.1* | 65.4* | 63.1* | 83.3*
